Source: PubChem
Shown are actives, neighbours in structure and some others; about 4.2% of the full set was active somewhere.
PrPC surface inh = cell surface PrPC inhibition, primary TR-FRET screen; P04156; inhibition, % at 13.8 µM; 370,000 compounds, 0.43% hits; TR-FRET read-out; AID 720596; in the data active = inhibition above about 24%; also: 0% = median of the test wells and 100% = reference compound wells
Mtb FBA inh = inhibits M. tuberculosis FBA enzyme; purified M. tuberculosis FBA, fluorescence read-out; inhibition, % at 1 µM; 360,000 compounds, 2.3% hits; in the data active = inhibition above about 27%;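 also: 0% = vehicle and 100% = reference inhibitor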
GDH-TPI inh = GDH-TPI coupled enzyme inhibition counter-screen; GDH-TPI coupled enzyme counterscreen, NADH absorbance; inhibition, % at 4.8 µM; 360,000 compounds, 1.2% hits; in the data active = inhibition above about 30%;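 also: 0% = DMSO wells and 100% = wells lacking the enzyme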
BJeLR lethal = kills HRASV12-expressing BJeLR cells | inhibition, % (no concentration beside the values) | BJeLR (HRASV12) viability, CellTiter-Glo ATP luminescence, 48 h | 300,000 compounds, 0.17% hits; in the data active = inhibition above about 50%
RecA splice inh = inhibitors of M. tuberculosis RecA intein splicing; P9WHJ3; cell-free RecA intein splicing, fluorescence; inhibition, % (no concentration beside the values); 290,000 compounds, 0.75% hits; in the data active = inhibition above about 30%;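 also: 0% = vehicle wells and 100% = reference inhibitor control wells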
PrPC confirm = confirmation of inhibitors of cell surface human prion protein; inhibition, % at 13.8 µM; cell surface PrPC level, TR-FRET; shares compounds with PrPC surface inh; 1,500 compounds, 65% hits; in the data active = inhibition above about 25%
LD9 cytotox = LD9 cell cytotoxicity, PrPc inhibitor counter-screen | shares compounds with PrPC surface inh | LD9 cells cytotoxicity, luminescence viability | inhibition, % at 13.8 µM | 1,500 compounds, 29% hits | AID 743201; in the data active = inhibition above about 9.5%
The depositor's hits bear a star; . = not tested or not shown.

SMILES	PrPC surface inh	Mtb FBA inh	GDH-TPI inh	BJeLR lethal	RecA splice inh	PrPC confirm	LD9 cytotox
Cc1cc(=O)n(C)c2ccccc12	9	1	-2	13	4	.	.
COc1ccc(CN2CCN(c3ncccn3)CC2)c(C)c1C	12	1	18	4	1	.	.
CCOC(=O)C1=C(N)OC(C)=C(C#N)C1c1ccco1 (stereo unspecified)	7	-2	13	-9	-1	.	.
NC1=C(Cl)C(=O)c2ccc(S(N)(=O)=O)cc2C1=O	34*	0	11	.	.	44*	98*
COc1ccc(-c2cnc3n2CCCCC3)cc1	5	5	-2	-2	-3	.	.
CC(C)Cc1nc(Nc2ccccc2C#N)c2nnn(Cc3ccccc3)c2n1	29*	-2	1	-10	3	13	0
COc1ccc(C(=O)C[n+]2cc(Br)cc3ccccc32)cc1[N+](=O)[O-]	27*	-1	10	-5	0	9	-1
COc1ccc(CNCC#Cc2ccccc2)c(OC)c1	-10	.	.	.	.	.	.
Cc1ccc2[nH]c(=O)c3cc(C(=O)NCC4CCCO4)sc3c2c1 (stereo unspecified)	5	25	19	1	-5	.	.
COc1ccc(C#Cc2c(-c3ccccc3)n(C)c3ccccc23)cc1	10	10	12	.	.	.	.
Clc1cccc(CNc2nc(-c3ccccn3)nnc2-c2ccccc2)c1	29*	.	.	.	.	37*	43*
O=C(NC1CCCCN(Cc2cccc(Cl)c2)C1=O)c1ccccn1 (stereo unspecified)	-1	.	.	.	.	.	.
CCCCCc1c(CC)ncn1CCc1ccccc1OC	29*	.	.	.	.	19	22*
Cc1ccc(-c2cc(-c3nnc(SCC(=O)N4CCOCC4)n3N)[nH]n2)cc1	5	.	.	.	.	.	.
COc1ccc(/C=C(/NC(=O)c2ccco2)C(=O)Nc2ccc(C(=O)O)cc2)cc1	-11	-2	12	-13	5	.	.
CC(=O)c1ccc(OCc2cc(C(=O)N(C)Cc3nc4c(C)cccc4[nH]3)no2)cc1	27*	-3	3	2	2	26*	0
CCC(C)n1ncn(-c2ccc(N3CCN(c4ccc(O)cc4)CC3)cc2)c1=O (stereo unspecified)	25*	-3	-1	-20	-5	30*	-8
CCOC(=O)[C@]12CCCCC/C=C\1N(CCc1ccc(Cl)cc1)C(=O)[C@H]2CC(=O)N1CCCC1	7	.	.	.	.	.	.
COc1ccc2[nH]c(C(=O)Nc3ccc(C)c(F)c3)cc2c1	39*	4	6	-6	2	99*	5
CCCC(=O)NC(c1ccc(OC)cc1)c1ccc2cccnc2c1O (stereo unspecified)	27*	-1	7	31	-3	26*	32*
Cc1ccc(S(=O)(=O)Nc2cccc3cccnc23)cc1	39*	-4	5	2	12	72*	82*
CCC[C@H]1[C@@H](OC(=O)N2CCOCC2)CC[C@@]23CCCN2C(=O)CCC[C@@H]13	2	.	.	.	.	.	.
COc1ccc(NC(=O)c2cccc(Oc3ccccc3)c2)cn1	26*	1	-10	10	6	10	1
O=C(CSC1=NCCS1)Nc1ccnc2ccccc12	56*	-1	3	-2	7	51*	7
COc1cc2ccccc2cc1C(=O)Nc1ccc(Cc2ccncc2)cc1	30*	2	1	0	14	16	19*
SMILES	PrPC surface inh	Mtb FBA inh	GDH-TPI inh	BJeLR lethal	RecA splice inh	PrPC confirm	LD9 cytotox
C[C@@H]1COc2cc(Br)ccc2S(=O)(=O)N1Cc1cn(CC2CCCCC2)nn1	-5	.	.	.	.	.	.
NC1=CC(=O)c2cccc3cccc1c23	.	.	.	-9	-10	.	.
N=C1C(c2nc3ccccc3s2)=C(O)CN1NC(=O)c1c[nH]c2ccccc12	26*	3	11	2	2	34*	6
Cc1ccc(C(=O)Nc2ncc(Cc3ccccc3)s2)o1	27*	-3	10	6	1	26*	3
Cc1c(C(=O)c2ccccc2C(=O)O)sc2ccccc12	33*	1	7	6	-1	54*	-6
COC(=O)[C@]12C[C@H](CC(=O)NCc3ccc(C)o3)C(=O)N(CCc3ccc(OC)c(OC)c3)C1=C[C@H](C(C)(C)C)O[C@@H]2C	-4	.	.	.	.	.	.
Cc1ccc2cc3cc(C(=O)NCCC(C)C)oc3nc2c1	-6	22	28	-3	-2	.	.
O=S(=O)(CCN1CCN(c2ccccc2O)CC1)c1cc(Cl)ccc1Cl	36*	-2	-4	.	.	3	-2
COc1ccc2cc3cc(C(=O)N4CC(C)CC(C)C4)oc3nc2c1 (stereo unspecified)	.	19	17	-6	4	.	.
CC(C)OC(=O)CSc1nc(Cc2ccccc2)nc2ccccc12	60*	0	0	6	10	87*	3
O=C(NCc1ccc(F)c(F)c1)C1C2C=CC3(CN(Cc4ccccc4)C(=O)C13)O2 (stereo unspecified)	-1	.	.	.	.	.	.
COc1ccc(CNC(=O)c2sc3nc(C)c(Cl)c(C)c3c2N)cc1	5	.	.	.	.	.	.
COc1ccccc1N1CCN(C(c2cc3cc(C)ccc3[nH]c2=O)c2nnnn2C2CCCC2)CC1 (stereo unspecified)	-2	-1	-1	-13	-3	.	.
COc1ccc(-c2c(-c3ccc4c(c3)OCO4)c3ccccc3n2C)cc1	-4	18	7	.	.	.	.
Cc1ccc(NC(=O)OCCN(C)C(=O)Nc2ccc(C)cc2C)c(C)c1	-7	.	.	.	.	.	.
COC(=O)/C=C1\SC(=NC(=O)c2cccc(Cl)c2)NC1=O	-8	7	7	1	9	.	.
CNc1ncc(C(=O)c2ccc(Cl)cc2)s1	62*	-2	47*	6	1	78*	-9
COCc1c(C(=O)N2CCc3ccccc32)oc2ccccc12	26*	-8	3	3	9	3	-4
O=C(Nc1ccccc1)c1ccc(CSc2ncccn2)cc1	37*	-7	-16	12	1	38*	2
COc1ccc(C(=O)Nc2nnc(CC(=O)N/N=C/c3ccc(O)cc3O)s2)cc1	-8	5	18	-5	-21	.	.
Cc1nc(NC(=O)c2ccco2)sc1C(=O)O	-3	2	12	39	0	.	.
CC(C)(C)C(=O)NNC(=O)COc1ccc2ccccc2c1Br	72*	2	6	-1	-1	71*	-4
COCCN1C(=O)C2=C(C1=O)C1N(C)c3ccccc3[C@@]13C[C@@H](CO)N(C(=O)CCC(=O)OC)C3=N2 (stereo partly specified)	-14	.	.	.	.	.	.
CC(C)[C@H](NC(=O)c1ccc(Cl)cc1Cl)C(=O)N1CCC[C@H]1C(=O)NCc1ccccc1	-1	.	.	.	.	.	.
O=C(N[C@H](C(=O)N1CCC[C@H]1C(=O)NC1CCCC1)c1ccccc1)c1ccc(Cl)c(Cl)c1	-1	.	.	.	.	.	.
COc1ccc(C(=O)Nc2nnc(Cc3cccs3)s2)cc1OC	65*	5	14	1	0	36*	-1
